The nature of experiment [1]: anti-His antibody binders, primary screen, artefact control for SMM control protein annotation, biochemical, small-molecule microarray, 635 nm fluorescence (AID 1128).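 Further: score merges feature fluorescence with signal-to-noise for each printed compound spot.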 To be noted: anti-His Alexa647 antibody binding, higher = more signal.
In experiment [2] the test system is Human papillomavirus type 1a E7 protein (residues 1-88). Put plainly: HPV1a E7 small-molecule binders, primary screen, biochemical, small-molecule microarray, residues 1-88, 635 nm (AID 1129). To be noted: small-molecule microarray binding, fluorescence 635 nm; higher = more signal.
For experiment [3], the target named is Focal adhesion kinase 1 (Homo sapiens) (UniProt Q05397). Put plainly: small-molecule microarray binders of FAK, primary screen, biochemical, 635/667 nm fluorescence, BSA, DTT (AID 1130).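 Further: composite of spot emission at 667 nm and signal to noise over triplicate slides.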 To be noted: PTK2 binding, 635 nm fluorescence, higher = more signal.
Focal adhesion kinase 1 (Homo sapiens), sequence (Q05397 whole entry, looked up): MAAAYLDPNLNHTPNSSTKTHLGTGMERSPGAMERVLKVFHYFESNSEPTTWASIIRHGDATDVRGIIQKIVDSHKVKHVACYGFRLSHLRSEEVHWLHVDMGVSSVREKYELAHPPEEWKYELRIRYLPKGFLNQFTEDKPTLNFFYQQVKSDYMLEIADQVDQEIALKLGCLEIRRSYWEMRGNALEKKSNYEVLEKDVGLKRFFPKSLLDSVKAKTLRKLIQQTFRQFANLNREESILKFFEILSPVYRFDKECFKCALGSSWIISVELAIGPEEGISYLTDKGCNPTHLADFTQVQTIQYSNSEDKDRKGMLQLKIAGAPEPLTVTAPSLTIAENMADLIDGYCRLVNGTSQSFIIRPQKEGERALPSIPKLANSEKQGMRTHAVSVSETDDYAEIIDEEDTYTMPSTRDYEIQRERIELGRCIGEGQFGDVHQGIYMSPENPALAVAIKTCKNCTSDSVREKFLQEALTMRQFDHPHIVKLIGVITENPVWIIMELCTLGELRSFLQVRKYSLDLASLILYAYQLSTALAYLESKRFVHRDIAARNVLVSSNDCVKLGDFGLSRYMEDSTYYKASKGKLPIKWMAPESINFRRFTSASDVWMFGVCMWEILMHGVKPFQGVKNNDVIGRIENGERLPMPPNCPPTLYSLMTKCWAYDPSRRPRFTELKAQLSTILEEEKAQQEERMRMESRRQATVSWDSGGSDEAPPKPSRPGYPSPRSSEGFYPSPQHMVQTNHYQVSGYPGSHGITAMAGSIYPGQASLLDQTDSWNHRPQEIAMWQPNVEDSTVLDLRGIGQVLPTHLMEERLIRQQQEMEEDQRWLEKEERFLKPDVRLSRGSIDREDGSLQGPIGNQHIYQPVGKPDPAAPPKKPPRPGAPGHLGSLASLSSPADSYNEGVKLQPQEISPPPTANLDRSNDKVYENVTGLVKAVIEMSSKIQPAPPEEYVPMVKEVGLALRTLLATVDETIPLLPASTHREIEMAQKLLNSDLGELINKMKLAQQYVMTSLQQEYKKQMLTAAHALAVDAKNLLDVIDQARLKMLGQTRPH
For experiment [4], the system named is Fibrinogen (Alexa647-labelled). In words: fibrinogen binders on compound microarrays, profiling panel, artefact control for SMM control-protein annotation, biochemical, small-molecule microarray, 635/667 nm fluorescence (AID 1131).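 Further: z-score merges 667 nm fluorescence with per-spot signal-to-noise over triplicate slides.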 To be noted: fibrinogen-A647 binding fluorescence, higher = more signal.
Experiment [5] addresses Follistatin (Homo sapiens) (UniProt P19883). Put plainly: follistatin binders on small-molecule microarrays, primary screen, biochemical, small-molecule microarray, 635/667 nm fluorescence (AID 1132). To be noted: FST binding, 635 nm fluorescence, higher = more signal.
In experiment [6] the target is Fibroblast growth factor 2 (Homo sapiens) (UniProt P09038). Put plainly: FGF2 binders on small-molecule microarrays, primary screen, biochemical, small-molecule microarray, 635/667 nm fluorescence (AID 1133). The following applies: small-molecule microarray binding, FGF2, fluorescence 635/667; higher = more signal.
Fibroblast growth factor 2 (Homo sapiens), sequence (P09038 whole entry, looked up): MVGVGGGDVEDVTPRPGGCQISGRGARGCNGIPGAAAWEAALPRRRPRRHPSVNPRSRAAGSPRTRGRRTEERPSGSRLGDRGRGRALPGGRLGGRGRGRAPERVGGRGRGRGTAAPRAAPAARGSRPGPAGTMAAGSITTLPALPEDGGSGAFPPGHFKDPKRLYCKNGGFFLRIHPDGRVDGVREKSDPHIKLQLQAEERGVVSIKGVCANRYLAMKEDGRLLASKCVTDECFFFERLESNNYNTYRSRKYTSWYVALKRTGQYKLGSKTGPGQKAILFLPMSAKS
Experiment [7] can be described thus: mitochondrial membrane potential change in A549 cells, profiling panel, cell-based, JC-1 fluorescence, basal, 24 h, 100 nL (AID 1138).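 Further: A549 lung adenocarcinoma cells under basal conditions with no added stimulus; test concentration not given here.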 To be noted: higher = more signal.
The test system of a further experiment is Lefty1. In words: Lefty1 binders on small-molecule microarrays, primary screen, biochemical, small-molecule microarray, 635/667 nm fluorescence (AID 1139). To be noted: small-molecule microarray binding, fluorescence 635/667; higher = more signal.
The test system of experiment [8] is wheat germ agglutinin (Triticum aestivum), Alexa647-labelled. In words: wheat germ agglutinin binders on compound microarrays, profiling panel, artefact control for SMM control-protein annotation, biochemical, small-molecule microarray, 635/667 nm fluorescence (AID 1140).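 Further: score merges 667 nm feature emission with signal to noise over triplicate slides.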 The following applies: WGA-A647 binding, 635 nm fluorescence, higher = more signal.
The target of experiment [9] is Luciferin 4-monooxygenase (Photinus pyralis) (UniProt P08659). Put plainly: firefly luciferase enzyme inhibitors, primary screen, biochemical, luminescence, purified enzyme, 2006 set (AID 1141).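 Further: cell-free assay with purified firefly luciferase at 100 ng per well in PBS; test concentration not given here.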 The following applies: SteadyGlo luminescence, 30 min, higher = more signal, called active from +8 up or from −8 down.
Luciferin 4-monooxygenase (Photinus pyralis), sequence (P08659 whole entry, looked up): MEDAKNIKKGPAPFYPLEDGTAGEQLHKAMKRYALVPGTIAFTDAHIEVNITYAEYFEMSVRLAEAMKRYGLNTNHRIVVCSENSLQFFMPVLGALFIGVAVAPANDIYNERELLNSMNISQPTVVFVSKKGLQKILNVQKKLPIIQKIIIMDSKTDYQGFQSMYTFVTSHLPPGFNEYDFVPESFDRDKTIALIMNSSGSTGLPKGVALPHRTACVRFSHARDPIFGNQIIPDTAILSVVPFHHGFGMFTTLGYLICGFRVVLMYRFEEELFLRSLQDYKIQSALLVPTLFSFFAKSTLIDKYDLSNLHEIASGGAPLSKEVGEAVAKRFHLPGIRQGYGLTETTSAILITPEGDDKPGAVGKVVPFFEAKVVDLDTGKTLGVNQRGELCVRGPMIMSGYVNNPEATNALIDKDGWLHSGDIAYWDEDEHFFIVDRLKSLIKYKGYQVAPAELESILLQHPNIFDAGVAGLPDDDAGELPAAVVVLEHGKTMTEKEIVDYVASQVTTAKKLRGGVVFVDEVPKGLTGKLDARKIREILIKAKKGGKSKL

The values below come from PubChem BioAssay.

Active and inactive are the calls of the source.

Follistatin (Homo sapiens), sequence (P19883 whole entry, looked up): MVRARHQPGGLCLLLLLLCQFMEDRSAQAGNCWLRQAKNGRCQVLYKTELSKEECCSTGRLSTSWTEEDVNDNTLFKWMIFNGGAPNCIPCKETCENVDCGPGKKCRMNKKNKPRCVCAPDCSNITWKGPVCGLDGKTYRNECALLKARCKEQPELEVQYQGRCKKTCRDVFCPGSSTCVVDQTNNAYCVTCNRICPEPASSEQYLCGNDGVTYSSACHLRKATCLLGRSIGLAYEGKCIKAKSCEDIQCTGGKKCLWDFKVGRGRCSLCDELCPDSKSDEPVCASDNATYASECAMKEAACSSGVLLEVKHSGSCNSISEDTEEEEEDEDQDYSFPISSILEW

With `CCOC(=O)C[C@H]1[C@H](OC(=O)c2ccc(-c3ccccc3)cc2)[C@@H](NC(=O)C2CCCCC2)c2cc(OCCCO)ccc2N1C(=O)Cc1ccc(OC)cc1`, the composite z-score in experiment [1] stood at 0.132; in experiment [2], 0.365; in experiment [3], 0.106; in [4], 0.267; in experiment [5], 0.2; in experiment [6], 0.345. Besides, the composite z-score in the experiment with Lefty1 worked out at 0.867; in experiment [8], 0.229. The z-score is 0.47 in experiment [7] and 0.347 (inactive) in [9].

Take `CC(C)Cc1ccc(CN2CC[C@@H](NC(=O)c3ccccc3)C2)cc1`: the composite z-score is 0.44 in experiment [1]; -1.55 in experiment [2]; -0.144 in experiment [3]; 0.411 in experiment [4]; -0.0213 in [5]; -0.382 in [6]. Also, the composite z-score in the experiment with Lefty1 stood at 0.247; in experiment [8], 0.0191. Besides, the z-score in experiment [7] was 1.81; in experiment [9], 0.525 (inactive).

On to `C[C@@]1([C@@H](NS(=O)(=O)c2cccc3cccnc23)c2ccc(-c3ccccc3)cc2)C[C@H]1C1CCCCC1`, for which the composite z-score in [1] was 0.431; in experiment [2], 1.18; in experiment [3] it was 1.14; in experiment [4] it was -0.744; in [5], 0.247; in experiment [6] it was -0.506. The composite z-score in the experiment with Lefty1 is -0.959; in experiment [8] it was 0.655. The z-score is 0.00915 in [7] and 1.29 (inactive) in experiment [9].

For `CC[C@@H]1C=C(C(=O)O)[C@H](c2cccc(Cl)c2)N1S(=O)(=O)c1ccc(C)cc1`, the composite z-score in experiment [1] was 1.47; in experiment [2] it was 1.14; in [3], 0.887; in [4], -0.611; in experiment [5] it was -0.126; in experiment [6], -0.686. For the same molecule, the composite z-score with Lefty1 is -0.908; in [8] it was 0.226. Further, the figures for the z-score in experiment [7] and in experiment [9] were 0.435 and 0.556 (inactive), respectively.

Consider `C=C(COC)C(=O)CC[C@@H](OC(=O)c1ccccc1-c1ccccc1C(=O)O)c1ccccc1OCCO`, for which the composite z-score in [1] was 0.116; in [2], 1.15; in [3], -0.267; in experiment [4] it was 0.599; in [5], 1.29; in [6], 1.64. The composite z-score in the experiment on Lefty1 is 0.922; in experiment [8], -0.272. For the same molecule, the z-score in [7] is -0.0562; in experiment [9], -6.94 (inactive).

As to `O=C1NC(=O)C2C1C=CC(C(O)C(c1ccccc1)c1ccccc1)N2Nc1ccccn1` (stereo not given), the composite z-score in experiment [1] turned out to be 2.42; in experiment [2] it was 1.15; in experiment [3], 0.595; in experiment [4], 0.987; in experiment [5], 0.709; in [6], 1.06. Also, the composite z-score was -0.0403 in the experiment on Lefty1 and 0.843 in experiment [8]. The z-score was 0.669 in experiment [7] and -2.04 (inactive) in experiment [9].

`O=C1OCCC/C=C\[C@H]2OC34C=CCN(Cc5ccccc5)C(=O)[C@H]3N(CCO)C(=O)[C@@H]4C12` (stereo not given in full): the composite z-score in experiment [1] was -0.941; in experiment [2], 0.444; in experiment [3] it was -0.287; in [4], -0.956; in experiment [5], -0.296; in [6] it was -0.259. Also, the composite z-score with Lefty1 is 0.398; in [8], -0.889. Moreover, the figures for the z-score in experiment [7] and in experiment [9] were 1.64 and -1.56 (inactive), respectively.

On to `COc1ccc(C(=O)Nc2ccc(CN3C(=O)[C@]4(O[C@H](CC(=O)N(CCO)Cc5ccccc5)[C@@H]([Si](C)(C)c5ccc(OC)cc5)[C@@H]4C)c4ccccc43)cc2)cc1`, for which the composite z-score in experiment [1] amounted to 0.122; in [2], 1.14; in experiment [3] it was 0.677; in experiment [4], 0.375; in experiment [5], 1.25; in [6], 1.31. Further, the composite z-score with Lefty1 was found to be 1.32; in experiment [8], 0.162. The z-score in experiment [7] was -0.474; in experiment [9] it was 0.505 (inactive).

On to `OCCCc1cc[n+](Cc2cc3c(cc2Br)OCO3)cc1`, for which the composite z-score in experiment [1] is -0.874; in [2], -1.86; in experiment [3], -0.719; in experiment [4] it was -1.64; in experiment [5] it was -0.528; in experiment [6], -0.333. The composite z-score with Lefty1 is -0.903; in [8], -0.77. For the same molecule, the figures for the z-score in experiment [7] and in experiment [9] were -0.0611 and -0.903 (inactive), respectively.

Consider `C=CCOC(=O)[C@H]1[C@@H]2C(=O)O[C@@H](c3ccccc3)[C@@H](c3ccccc3)N2[C@@H](c2ccc(OCCOC(=O)[C@H]3C[C@H]4C(=O)NCC(=O)N4[C@H]3c3ccc(O)cc3)cc2)[C@]12C(=O)Nc1ccccc12`, for which the composite z-score turned out to be 1.46 in [1]; 1.22 in experiment [2]; 0.402 in [3]; 0.961 in experiment [4]; 1.44 in experiment [5]; 1.46 in [6]. The composite z-score was determined as 1.26 in the experiment with Lefty1 and 0.543 in [8]. Moreover, the z-score is -1.62 in experiment [7] and 0.207 (inactive) in experiment [9].

For the molecule `CCOC(=O)C1=CCC(c2cccn2C(=O)OC(C)(C)C)N(S(=O)(=O)c2ccc(C)cc2)C1` (stereo not given), the composite z-score in [1] turned out to be 1.86; in [2], 1.21; in [3], 0.42; in [4] it was 0.827; in [5], 1.13; in experiment [6], 0.433. For the same molecule, the composite z-score worked out at 0.498 in the experiment on Lefty1 and 1.2 in experiment [8]. The z-score in [7] was 1.22; in experiment [9], -0.997 (inactive).

As for `C=CCNC(=O)[C@@H]1[C@H]2C(=O)O[C@H](c3ccccc3)[C@H](c3ccccc3)N2[C@H](c2ccc(OCCO)cc2)[C@@]12C(=O)Nc1ccc(C#CC3=CCCCC3)cc12`, the composite z-score is 1.15 in experiment [1]; 1.23 in experiment [2]; 1.08 in [3]; 0.972 in [4]; 1.1 in experiment [5]; 0.582 in [6]. In addition, the values for the composite z-score (with Lefty1; in [8]) were 1.11 and 0.898, respectively. In addition, the z-score was -1.56 in experiment [7] and -0.806 (inactive) in [9].

For `CO[C@H]1O[C@H](CO)[C@@H](OC(=O)Nc2cccc(F)c2)[C@H](OC(=O)Nc2ccc3c(c2)OCO3)[C@@H]1OC(=O)Nc1ccc2c(c1)OCO2`, the composite z-score was determined as 2.61 in experiment [1]; 1.29 in [2]; 0.243 in [3]; 0.973 in experiment [4]; 1.25 in [5]; 0.217 in [6]. The composite z-score came to 0.278 with Lefty1 and 0.654 in experiment [8]. Also, the values for the z-score in experiment [7] and in [9] were -0.307 and -4.46 (inactive), respectively.

On to `COc1ccc(NN2C(C(O)c3ccccc3)C=CC3C(=O)N(C4CCCCC4)C(=O)C32)cc1` (stereo not given), for which the composite z-score in experiment [1] came to 0.864; in experiment [2], 1.26; in experiment [3], 0.82; in experiment [4], 0.996; in experiment [5], 0.925; in [6], 0.202. In addition, the composite z-score with Lefty1 came to 0.769; in experiment [8], 1.03. The z-score in experiment [7] was 0.338; in experiment [9], -0.684 (inactive).
